# Source: the supplement of paper PMC8728848
# The full list was thinned out, with the strongest signals kept by preference.
# Tests used:
# Assay in all cases: glycan array binding signal (z-score within array); higher = stronger binding
# [1] = test system: Fuc(a1-3)[Gal(b1-4)]GlcNAc(b1-3)Gal(b1-3)[Fuc(a1-4)]GlcNAc; conditions: glycan notation: IUPAC condensed, linker removed
# How it was run: (§1)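 The binding signal is a Z-score computed within each array and averaged over linkers. Arrays of the same protein sequence at different concentrations or buffers were also averaged together. Data originate from 3228 arrays in the Consortium for Functional Glycomics database, kept only where the protein sequence was available.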
# [2] = test system: Fuc(a1-3)[Gal(b1-4)]GlcNAc(b1-4)Gal(b1-4)[Fuc(a1-3)]GlcNAc(b1-4)Gal(b1-4)[Fuc(a1-3)]GlcNAc; conditions: glycan notation: IUPAC condensed, linker removed
# How it was run: as §1
# [3] = test system: Fuc(a1-3)[Gal(b1-4)]GlcNAc(b1-4)Gal(b1-4)[Fuc(a1-3)]GlcNAc; conditions: glycan notation: IUPAC condensed, linker removed
# How it was run: as §1
# [4] = test system: Fuc(a1-3)[Gal(b1-4)]GlcNAc; conditions: glycan notation: IUPAC condensed, linker removed
# How it was run: as §1
# [5] = test system: Fuc(a1-2)[GalNAc(a1-3)]Gal(b1-4)GlcNAc; conditions: glycan notation: IUPAC condensed, linker removed
# How it was run: as §1
# [6] = test system: Fuc(a1-3)[Gal(b1-4)]GlcNAc(b1-2)Man; conditions: glycan notation: IUPAC condensed, linker removed; mutation: R125K
# How it was run: as §1
# [7] = test system: Fuc(a1-3)[Gal(b1-4)]GlcNAc(b1-3)Gal(b1-4)[Fuc(a1-3)]GlcNAc; conditions: glycan notation: IUPAC condensed, linker removed
# How it was run: as §1
# [8] = test system: Fuc(a1-3)[Gal(b1-4)]GlcNAc(b1-6)GalNAc; conditions: glycan notation: IUPAC condensed, linker removed
# How it was run: as §1
# [9] = test system: Fuc(a1-3)[Gal(b1-4)]GlcNAc6S; conditions: glycan notation: IUPAC condensed, linker removed
# How it was run: as §1
# [10] = test system: Fuc(a1-2)[GalNAc(a1-3)]Gal; conditions: glycan notation: IUPAC condensed, linker removed
# How it was run: as §1
# [11] = test system: Fuc(a1-2)[GalNAc(a1-3)]Gal(b1-4)[Fuc(a1-3)]GlcNAc(b1-3)GalNAc; conditions: glycan notation: IUPAC condensed, linker removed
# How it was run: as §1
# [12] = test system: Fuc(a1-2)[GalNAc(a1-3)]Gal(b1-4)[Fuc(a1-3)]GlcNAc; conditions: glycan notation: IUPAC condensed, linker removed
# How it was run: as §1
# [13] = test system: Fuc(a1-3)[Gal(b1-4)]GlcNAc(b1-2)Man(a1-6)[Gal(b1-4)GlcNAc(b1-2)Man(a1-3)]Man(b1-4)GlcNAc(b1-4)GlcNAc; conditions: glycan notation: IUPAC condensed, linker removed
# How it was run: as §1
# [14] = test system: Fuc(a1-3)[Gal3S(b1-4)]Glc6S; conditions: glycan notation: IUPAC condensed, linker removed
# How it was run: as §1
# [15] = test system: Fuc(a1-2)[GalNAc(b1-3)]Gal; conditions: glycan notation: IUPAC condensed, linker removed
# How it was run: as §1
# [16] = test system: Fuc(a1-3)[Gal(b1-4)]Glc6S; conditions: glycan notation: IUPAC condensed, linker removed
# How it was run: as §1
# [17] = test system: Fuc(a1-3)[Gal(b1-4)]GlcNAc(b1-3)Gal(b1-4)[Fuc(a1-3)]GlcNAc(b1-3)Gal(b1-4)[Fuc(a1-3)]GlcNAc; conditions: glycan notation: IUPAC condensed, linker removed
# How it was run: as §1
# [18] = test system: Fuc(a1-2)[GalNAc(a1-3)]Gal(b1-4)Glc; conditions: glycan notation: IUPAC condensed, linker removed
# How it was run: as §1
# [19] = test system: Fuc(a1-2)[GalNAc(a1-4)]Gal(b1-4)GlcNAc; conditions: glycan notation: IUPAC condensed, linker removed
# How it was run: as §1
# [20] = test system: Fuc(a1-3)[Gal(b1-4)]GlcNAc(b1-6)[Gal(b1-3)GlcNAc(b1-3)]Gal(b1-4)Glc; conditions: glycan notation: IUPAC condensed, linker removed
# How it was run: as §1
# Chain of PILRb (Mus musculus), Q2YSF2 (Q2YSF2 entry or part of it): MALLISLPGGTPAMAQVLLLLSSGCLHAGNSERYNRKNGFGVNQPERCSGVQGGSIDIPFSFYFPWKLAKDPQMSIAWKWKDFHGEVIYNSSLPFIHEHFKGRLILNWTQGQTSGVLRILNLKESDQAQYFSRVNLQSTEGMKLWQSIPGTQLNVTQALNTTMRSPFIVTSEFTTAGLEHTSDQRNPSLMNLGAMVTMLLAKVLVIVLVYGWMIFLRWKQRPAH
# Chain of Avaren (Actinomycete K97) (chain, as listed by the source): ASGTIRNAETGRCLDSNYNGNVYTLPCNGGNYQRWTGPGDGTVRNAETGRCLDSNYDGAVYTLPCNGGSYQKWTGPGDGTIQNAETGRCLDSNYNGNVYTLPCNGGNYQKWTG
# Chain of SRLC (Mus musculus), Q8VIF6 (Q8VIF6 other isoform, or with tags, fused parts or gaps): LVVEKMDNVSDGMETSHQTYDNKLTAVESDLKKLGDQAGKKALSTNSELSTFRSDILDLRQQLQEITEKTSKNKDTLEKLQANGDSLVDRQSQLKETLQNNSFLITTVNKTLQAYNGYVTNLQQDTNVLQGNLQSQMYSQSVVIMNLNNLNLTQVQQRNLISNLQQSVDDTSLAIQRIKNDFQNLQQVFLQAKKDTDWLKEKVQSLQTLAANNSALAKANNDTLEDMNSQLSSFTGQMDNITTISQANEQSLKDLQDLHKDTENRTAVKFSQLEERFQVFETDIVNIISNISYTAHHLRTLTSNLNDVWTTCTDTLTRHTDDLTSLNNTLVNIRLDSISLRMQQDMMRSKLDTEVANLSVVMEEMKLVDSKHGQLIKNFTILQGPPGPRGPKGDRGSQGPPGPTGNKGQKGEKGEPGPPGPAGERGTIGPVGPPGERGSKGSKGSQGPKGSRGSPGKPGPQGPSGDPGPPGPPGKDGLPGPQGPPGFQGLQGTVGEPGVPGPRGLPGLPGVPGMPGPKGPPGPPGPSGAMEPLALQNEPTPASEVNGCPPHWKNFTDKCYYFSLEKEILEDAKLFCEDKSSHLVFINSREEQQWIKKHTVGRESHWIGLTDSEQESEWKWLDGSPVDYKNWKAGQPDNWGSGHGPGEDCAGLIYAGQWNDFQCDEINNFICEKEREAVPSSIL
# Chain of CHI3L1 (Homo sapiens), P36222 (P36222 whole entry): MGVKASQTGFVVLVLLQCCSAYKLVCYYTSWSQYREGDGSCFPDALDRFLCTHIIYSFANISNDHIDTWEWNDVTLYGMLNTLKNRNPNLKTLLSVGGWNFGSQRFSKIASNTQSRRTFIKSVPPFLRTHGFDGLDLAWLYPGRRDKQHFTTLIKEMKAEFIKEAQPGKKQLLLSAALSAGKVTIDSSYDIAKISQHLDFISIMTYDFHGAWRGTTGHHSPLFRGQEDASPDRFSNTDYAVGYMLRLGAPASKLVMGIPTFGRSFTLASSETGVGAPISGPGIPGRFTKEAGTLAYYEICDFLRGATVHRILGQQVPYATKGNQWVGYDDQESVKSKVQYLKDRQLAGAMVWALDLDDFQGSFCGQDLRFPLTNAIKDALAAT
# Chain of 6RG (Lolium perenne) (chain, as listed by the source): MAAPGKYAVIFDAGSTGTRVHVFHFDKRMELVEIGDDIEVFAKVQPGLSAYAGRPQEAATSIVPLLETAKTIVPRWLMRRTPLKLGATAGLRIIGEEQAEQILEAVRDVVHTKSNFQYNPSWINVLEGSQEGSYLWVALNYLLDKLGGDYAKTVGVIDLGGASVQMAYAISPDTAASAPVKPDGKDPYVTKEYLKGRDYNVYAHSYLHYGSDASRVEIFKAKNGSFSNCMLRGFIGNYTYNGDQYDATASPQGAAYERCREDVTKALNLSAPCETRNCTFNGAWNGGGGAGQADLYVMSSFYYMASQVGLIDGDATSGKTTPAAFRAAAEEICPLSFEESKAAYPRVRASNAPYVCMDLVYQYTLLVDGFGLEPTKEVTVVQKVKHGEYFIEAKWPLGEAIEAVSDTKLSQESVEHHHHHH
# Chain of wLAT-1A (Homo sapiens), Q01650 (Q01650 whole entry): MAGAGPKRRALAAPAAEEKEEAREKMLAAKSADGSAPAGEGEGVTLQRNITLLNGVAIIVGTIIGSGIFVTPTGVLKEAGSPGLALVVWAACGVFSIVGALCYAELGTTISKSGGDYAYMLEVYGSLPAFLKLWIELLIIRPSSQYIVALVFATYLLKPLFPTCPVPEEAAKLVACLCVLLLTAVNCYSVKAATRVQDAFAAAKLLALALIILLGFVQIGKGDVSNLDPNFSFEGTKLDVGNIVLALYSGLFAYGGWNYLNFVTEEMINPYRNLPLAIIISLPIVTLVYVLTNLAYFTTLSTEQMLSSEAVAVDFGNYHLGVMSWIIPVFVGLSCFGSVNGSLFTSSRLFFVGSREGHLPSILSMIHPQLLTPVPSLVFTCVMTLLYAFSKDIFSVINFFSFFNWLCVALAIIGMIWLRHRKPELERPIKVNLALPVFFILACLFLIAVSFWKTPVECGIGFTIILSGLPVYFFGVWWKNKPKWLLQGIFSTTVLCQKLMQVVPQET
# Chain of Neurocan (Homo sapiens), O14594 (O14594 other isoform, or with tags, fused parts or gaps): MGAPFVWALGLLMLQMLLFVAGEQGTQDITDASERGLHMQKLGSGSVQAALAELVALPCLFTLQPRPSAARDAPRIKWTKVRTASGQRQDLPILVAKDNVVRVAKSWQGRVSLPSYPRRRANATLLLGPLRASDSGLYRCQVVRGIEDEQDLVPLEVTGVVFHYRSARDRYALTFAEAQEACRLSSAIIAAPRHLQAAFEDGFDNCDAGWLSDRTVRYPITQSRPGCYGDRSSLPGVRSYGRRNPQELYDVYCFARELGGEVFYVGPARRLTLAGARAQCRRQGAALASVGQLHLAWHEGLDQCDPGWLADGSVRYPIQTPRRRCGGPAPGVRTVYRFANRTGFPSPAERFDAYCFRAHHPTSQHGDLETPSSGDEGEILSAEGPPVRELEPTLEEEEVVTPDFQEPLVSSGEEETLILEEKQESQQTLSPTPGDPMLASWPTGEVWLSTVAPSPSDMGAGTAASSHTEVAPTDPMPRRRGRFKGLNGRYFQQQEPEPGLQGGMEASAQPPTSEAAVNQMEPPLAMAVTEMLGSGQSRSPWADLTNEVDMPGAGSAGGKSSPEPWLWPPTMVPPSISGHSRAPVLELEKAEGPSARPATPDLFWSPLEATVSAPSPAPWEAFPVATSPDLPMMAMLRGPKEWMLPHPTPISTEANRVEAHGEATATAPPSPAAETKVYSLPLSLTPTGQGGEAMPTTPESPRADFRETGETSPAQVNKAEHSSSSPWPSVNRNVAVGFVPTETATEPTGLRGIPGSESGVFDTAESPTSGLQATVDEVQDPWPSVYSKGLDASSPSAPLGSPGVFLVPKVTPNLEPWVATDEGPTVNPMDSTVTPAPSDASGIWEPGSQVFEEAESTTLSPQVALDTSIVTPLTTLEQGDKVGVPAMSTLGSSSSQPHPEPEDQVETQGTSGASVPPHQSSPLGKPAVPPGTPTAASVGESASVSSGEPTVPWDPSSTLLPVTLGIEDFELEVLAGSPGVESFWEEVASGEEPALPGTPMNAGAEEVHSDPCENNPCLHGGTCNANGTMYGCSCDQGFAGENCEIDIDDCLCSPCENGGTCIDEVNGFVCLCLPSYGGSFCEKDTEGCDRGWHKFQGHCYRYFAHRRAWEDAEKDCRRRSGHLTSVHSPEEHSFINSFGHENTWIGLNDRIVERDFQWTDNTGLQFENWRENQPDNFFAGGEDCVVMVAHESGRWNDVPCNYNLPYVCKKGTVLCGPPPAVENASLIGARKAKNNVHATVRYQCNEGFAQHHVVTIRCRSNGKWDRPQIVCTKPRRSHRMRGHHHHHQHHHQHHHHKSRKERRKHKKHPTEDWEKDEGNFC
# Chain of Aggrecan (Rattus norvegicus), NP_071526 (chain, as listed by the source): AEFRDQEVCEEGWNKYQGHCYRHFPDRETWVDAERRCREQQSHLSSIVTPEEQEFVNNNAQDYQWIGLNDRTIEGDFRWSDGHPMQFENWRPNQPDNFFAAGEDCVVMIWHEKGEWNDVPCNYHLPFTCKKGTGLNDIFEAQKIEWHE
# Chain of 6RG (Lolium perenne), B9U140 (B9U140 entry or part of it): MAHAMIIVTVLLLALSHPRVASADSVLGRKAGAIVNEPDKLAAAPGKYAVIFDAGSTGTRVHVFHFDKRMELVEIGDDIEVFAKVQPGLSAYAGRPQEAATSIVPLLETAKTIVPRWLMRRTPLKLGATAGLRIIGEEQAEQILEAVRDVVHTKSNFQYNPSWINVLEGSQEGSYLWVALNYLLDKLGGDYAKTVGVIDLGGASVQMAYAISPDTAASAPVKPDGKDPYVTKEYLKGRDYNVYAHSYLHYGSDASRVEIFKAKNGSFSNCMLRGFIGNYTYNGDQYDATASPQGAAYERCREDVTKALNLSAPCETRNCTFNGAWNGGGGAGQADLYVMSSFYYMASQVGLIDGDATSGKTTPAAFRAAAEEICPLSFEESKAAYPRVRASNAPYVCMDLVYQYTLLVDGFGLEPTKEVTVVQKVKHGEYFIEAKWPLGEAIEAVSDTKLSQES
# Chain of Regenerating Gene IV (Homo sapiens), Q9BYZ8 (Q9BYZ8 whole entry, looked up): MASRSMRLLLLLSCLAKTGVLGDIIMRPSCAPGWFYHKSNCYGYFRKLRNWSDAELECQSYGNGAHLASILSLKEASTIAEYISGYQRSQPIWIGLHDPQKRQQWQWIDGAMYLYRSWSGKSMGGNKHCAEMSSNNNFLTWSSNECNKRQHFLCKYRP
# Chain of CHT (Homo sapiens) (chain, as listed by the source): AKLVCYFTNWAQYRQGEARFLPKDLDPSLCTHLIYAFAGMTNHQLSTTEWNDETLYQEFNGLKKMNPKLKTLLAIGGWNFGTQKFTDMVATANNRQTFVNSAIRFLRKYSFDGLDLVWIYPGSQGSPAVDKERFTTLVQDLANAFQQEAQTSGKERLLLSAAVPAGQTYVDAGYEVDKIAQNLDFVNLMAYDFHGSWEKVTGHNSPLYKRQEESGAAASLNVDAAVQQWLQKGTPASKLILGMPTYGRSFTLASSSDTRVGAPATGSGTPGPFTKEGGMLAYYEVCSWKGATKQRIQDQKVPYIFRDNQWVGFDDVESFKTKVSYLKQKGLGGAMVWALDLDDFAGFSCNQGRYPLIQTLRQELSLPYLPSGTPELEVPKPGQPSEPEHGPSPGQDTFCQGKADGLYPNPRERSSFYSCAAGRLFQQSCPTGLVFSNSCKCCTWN
substance,measurement,setting,value
"SRLC (Mus musculus), Q8VIF6",glycan array binding signal (z-score),[1],4.31
same,glycan array binding signal (z-score),[2],7.13
same,glycan array binding signal (z-score),[3],4.46
same,glycan array binding signal (z-score),[4],6.98
"Siglec-8 (Homo sapiens), Q9NYZ4",glycan array binding signal (z-score),[5]; mutation: R125K,-0.376
same,glycan array binding signal (z-score),[6],-0.3
same,glycan array binding signal (z-score),[7],-0.046
same,glycan array binding signal (z-score),[8],-0.063
same,glycan array binding signal (z-score),[9]; mutation: R125K,5.35
same,glycan array binding signal (z-score),[4]; mutation: R125K,-0.361
MpAFP RI GFP (Marinomonas primoryensis),glycan array binding signal (z-score),[10],-0.389
"PILRb (Mus musculus), Q2YSF2",glycan array binding signal (z-score),[11],11.4
same,glycan array binding signal (z-score),[12],2.67
same,glycan array binding signal (z-score),[13],-0.477
same,glycan array binding signal (z-score),[14],-0.626
"Aggrecan (Rattus norvegicus), NP_071526",glycan array binding signal (z-score),[12],0.401
same,glycan array binding signal (z-score),[15],17.3
"CHI3L1 (Homo sapiens), P36222",glycan array binding signal (z-score),[15],0.059
same,glycan array binding signal (z-score),[16],-0.082
same,glycan array binding signal (z-score),[1],-0.081
"HARE (Homo sapiens), Q8WWQ8",glycan array binding signal (z-score),[17],0.285
"C3b (Homo sapiens), P01024",glycan array binding signal (z-score),[3],-0.595
"6RG (Lolium perenne), B9U140",glycan array binding signal (z-score),[5],-0.075
"Regenerating Gene IV (Homo sapiens), Q9BYZ8",glycan array binding signal (z-score),[9],-0.14
"wLAT-1A (Homo sapiens), Q01650",glycan array binding signal (z-score),[18],0.692
same,glycan array binding signal (z-score),[14],3.91
6RG (Lolium perenne),glycan array binding signal (z-score),[19],-0.148
same,glycan array binding signal (z-score),[13],-0.247
"Neurocan (Homo sapiens), O14594",glycan array binding signal (z-score),[10],-0.021
same,glycan array binding signal (z-score),[20],2.26
Avaren (Actinomycete K97),glycan array binding signal (z-score),[19],-0.123
same,glycan array binding signal (z-score),[8],-0.094
same,glycan array binding signal (z-score),[9],-0.109
CHT (Homo sapiens),glycan array binding signal (z-score),"[4]; mutation: D138V, E140I",-0.176
